Measured values: the OligoGym collection

target: GPX2; assay: pooled miR-30 sensor sort-seq; sequence = guide strand; settings: shRNA
Note: reference of the scale not given here.

Q: How did the sensor-assay potency score (higher = more potent) turn out when TTGATGTCAGGCTCAATGTTGA was run?
A: Its sensor-assay potency score (higher = more potent) is -0.614.

Q: For ATACTTGAGACTGTTCAGGATC, which sensor-assay potency score (higher = more potent) is on record?
A: Its sensor-assay potency score (higher = more potent) is -0.893.

Q: How did the sensor-assay potency score (higher = more potent) turn out when TTGCAGCTCGTTGAGCTGGGTG was run?
A: The sensor-assay potency score (higher = more potent) was -0.963.

Q: For TTCCAGGCCACATCTGAGCGGC, which sensor-assay potency score (higher = more potent) is on record?
A: The sensor-assay potency score (higher = more potent) was -0.521.

Q: With TTGGACAAGGGTGAAGGTGGGC as the sequence, how does the sensor-assay potency score (higher = more potent) read?
A: The sensor-assay potency score (higher = more potent) was 0.00355.

target: GRAMD1B; assay: as above; settings: shRNA

Q: For TACATGGTCTGTGTCTCCCTGA, which sensor-assay potency score (higher = more potent) is on record?
A: Its sensor-assay potency score (higher = more potent) is 0.155.

Q: TTTTTGGAGCTCAGTATCGTGG was tested. Which sensor-assay potency score (higher = more potent) did it give?
A: Its sensor-assay potency score (higher = more potent) is -1.12.

Q: How did the sensor-assay potency score (higher = more potent) turn out when AACATCATCATATATGTCCTAT was run?
A: The sensor-assay potency score (higher = more potent) was -0.649.

Q: Which sensor-assay potency score (higher = more potent) does the source give for TTGTCATTGAAGTCCAGTGAAG here?
A: The sensor-assay potency score (higher = more potent) was -1.36.

Q: Which sensor-assay potency score (higher = more potent) does the source give for TTGGTCTCTATGCTGCTCTTGG here?
A: The sensor-assay potency score (higher = more potent) was -0.389.

Q: With TTGTGTAGAAGTAGTCATGGTA as the sequence, how does the sensor-assay potency score (higher = more potent) read?
A: The sensor-assay potency score (higher = more potent) was 0.548.

Q: For TTTTCTTCACTTTCCGACGTGT, which sensor-assay potency score (higher = more potent) is on record?
A: Its sensor-assay potency score (higher = more potent) is 0.0883.

Q: Which sensor-assay potency score (higher = more potent) does the source give for TAACACATTATACCAACTCTGG here?
A: Its sensor-assay potency score (higher = more potent) is -0.853.

Q: With TTGTCTGTGCATCTCAGCCAAA as the sequence, how does the sensor-assay potency score (higher = more potent) read?
A: Its sensor-assay potency score (higher = more potent) is -1.36.

Q: How did the sensor-assay potency score (higher = more potent) turn out when TTGTAGAAGAGCATCATGTTAA was run?
A: The sensor-assay potency score (higher = more potent) was -0.883.

Q: Which sensor-assay potency score (higher = more potent) does the source give for TTCTTGGAGCCTTAGACCCTGC here?
A: The sensor-assay potency score (higher = more potent) was -0.896.

Q: Which sensor-assay potency score (higher = more potent) does the source give for TATCGTGGTACTTTTGTTGGGA here?
A: Its sensor-assay potency score (higher = more potent) is 0.623.

target: GRAMD1C; assay: as above; settings: shRNA

Q: How did the sensor-assay potency score (higher = more potent) turn out when ATAATCATCATCAACATGCAGA was run?
A: The sensor-assay potency score (higher = more potent) was 0.0723.

Q: How did the sensor-assay potency score (higher = more potent) turn out when TAACAAATCTGATTCAAGCTGT was run?
A: Its sensor-assay potency score (higher = more potent) is 0.354.

Q: How did the sensor-assay potency score (higher = more potent) turn out when TTCATTTTTATTCAAGTCCAGT was run?
A: The sensor-assay potency score (higher = more potent) was -0.865.

Q: TTTTGATGAATTTCCATCGAAT was tested. Which sensor-assay potency score (higher = more potent) did it give?
A: Its sensor-assay potency score (higher = more potent) is -0.801.

Q: For TAACTCTTGAAAAAATATCTGA, which sensor-assay potency score (higher = more potent) is on record?
A: The sensor-assay potency score (higher = more potent) was -0.51.

Q: How did the sensor-assay potency score (higher = more potent) turn out when TTGCTATAGAAACATAGCCAGT was run?
A: Its sensor-assay potency score (higher = more potent) is -1.61.

Q: Which sensor-assay potency score (higher = more potent) does the source give for TATTCTTCTGAATAGTTTCTGC here?
A: Its sensor-assay potency score (higher = more potent) is -0.573.

Q: With TTGATAGTCAGTACACTTGTAC as the sequence, how does the sensor-assay potency score (higher = more potent) read?
A: Its sensor-assay potency score (higher = more potent) is 0.115.

Q: For TACATCTTCCTGTAAGTCGGTG, which sensor-assay potency score (higher = more potent) is on record?
A: The sensor-assay potency score (higher = more potent) was -0.625.

Q: How did the sensor-assay potency score (higher = more potent) turn out when TATAAAGCAACTTACTTCGATA was run?
A: The sensor-assay potency score (higher = more potent) was -0.838.

Q: For TTATTTAGTAGATCAAACGTTT, which sensor-assay potency score (higher = more potent) is on record?
A: The sensor-assay potency score (higher = more potent) was -0.243.

Q: TAGTCCTCCAAAGAACTCCAGG was tested. Which sensor-assay potency score (higher = more potent) did it give?
A: The sensor-assay potency score (higher = more potent) was -0.901.

target: GRHL3; assay: as above; settings: shRNA

Q: How did the sensor-assay potency score (higher = more potent) turn out when TTGCATTTCTTGTAGACTTTGT was run?
A: The sensor-assay potency score (higher = more potent) was -0.218.

Q: TAGGTCGTCTCATTGCCCCTGA was tested. Which sensor-assay potency score (higher = more potent) did it give?
A: The sensor-assay potency score (higher = more potent) was 0.415.

Q: For TCACAGAAGATCTTGATCTGGC, which sensor-assay potency score (higher = more potent) is on record?
A: The sensor-assay potency score (higher = more potent) was 0.419.

Q: With TTTAGCAGCCGCACAGACCTGA as the sequence, how does the sensor-assay potency score (higher = more potent) read?
A: Its sensor-assay potency score (higher = more potent) is -0.237.

Q: How did the sensor-assay potency score (higher = more potent) turn out when TTCTTCTTGAGCAAATCTGGGT was run?
A: The sensor-assay potency score (higher = more potent) was -0.605.

Q: How did the sensor-assay potency score (higher = more potent) turn out when TTGATCTGGCAGACAGCACGGT was run?
A: The sensor-assay potency score (higher = more potent) was -0.0201.

Q: TAGTGTAAGAGAATTTCTGCAA was tested. Which sensor-assay potency score (higher = more potent) did it give?
A: Its sensor-assay potency score (higher = more potent) is 0.49.

Q: With TATTCTTCTTGAGCAAATCTGG as the sequence, how does the sensor-assay potency score (higher = more potent) read?
A: Its sensor-assay potency score (higher = more potent) is -0.748.

Q: How did the sensor-assay potency score (higher = more potent) turn out when TTTTGTGAGGAAAAGTCTGTGC was run?
A: The sensor-assay potency score (higher = more potent) was -0.211.

Q: How did the sensor-assay potency score (higher = more potent) turn out when TTTGTGGCAGCTGTCAACGGGT was run?
A: The sensor-assay potency score (higher = more potent) was -0.745.

Q: Which sensor-assay potency score (higher = more potent) does the source give for TTTTCTAGGTACGTCTTCCAGG here?
A: Its sensor-assay potency score (higher = more potent) is -0.466.
